Inconclusive results are not listed. Activity calls are given as the source filed them. The calls were made as follows: active = hit-call score of the fitted dose curve at least 0.9, where 1 is the maximum; inconclusive = response in the unintended direction; inactive = score below 0.9.
These compounds were tested against human Phosphodiesterase 5 (PDE5), PDE5A (gene 8654) (UniProt O76074) (assay: NVS_ENZ_hPDE5: NovaScreen (NVS) Enzymatic Assay for human Phosphodiesterase 5 (PDE5) (AID 2283194)).
Procedure: NVS_ENZ_hPDE5 is a biochemical, single-readout assay that uses extracted gene-proteins in a cell-free assay. Measurements were taken 1 hour after chemical dosing in a 384-well plate.NVS_ENZ_hPDE5 is one of one assay component(s) measured or calculated from the NVS_ENZ_hPDE5 assay. It is designed to make measurements of enzyme activity, a form of enzyme reporter, as detected with fluorescence intensity signals by Fluorescence and electrophoretic mobility shift technology.Data from the assay component NVS_ENZ_hPDE5 was analyzed into 1 assay endpoint. This assay endpoint, NVS_ENZ_hPDE5, was analyzed in the positive analysis fitting direction relative to DMSO as the negative control and baseline of activity. Using a type of enzyme reporter, loss-of-signal activity can be used to understand changes in the enzymatic activity as they relate to the gene PDE5A. Furthermore, this assay endpoint can be referred to as a primary readout, because this assay has produced multiple assay endpoints where this one serves a enzymatic activity function. To generalize the intended target to other relatable targets, this assay endpoint is annotated to the esterase intended target family, where the subfamily is phosphodiesterase.
Binding assays used specific radioligands (tritiated, iodinated) with non-radioactive competitive displacement ligands in agonist or antagonist protocols (as indicated) and various reference compounds and inhibitors to titrate specific binding to receptors and transporters. Most enzyme assays (CYPs, kinases, phosphatases, proteases, HDACs) used recombinant protein and specific substrates (fluorescence mostly, some colorimetric and radioactive) and inhibitors, followed by a biochemical separation of substrate and product. All assays for the biochemical HTS were initially run in duplicate at a single concentration (10 uM for CYP450 assays and 25 uM for all others). […] Each assay was run with positive and negative controls, and concurrent controls on every plate. The follow-up (secondary) screen tested active chemical-pairs in concentration series, as well as a few additional assays not tested in the primary screen, some selected negative inactives, and several cases re-run in the concentration series for confirmatory purposes.

Compound	AC50	outcome
C[C@]12CCC(=O)C=C1CC[C@@H]1[C@@H]2CC[C@]2(C)C(=O)CC[C@@H]12	12.3 µM (active)	
Cc1ccc(O)c(C)c1	37.4 µM (active)	
CCC(C)(c1ccc(O)cc1)c1ccc(O)cc1		inactive
CC(C)C(=O)OCC(C)(C)C(OC(=O)C(C)C)C(C)C (configuration not stated)		inactive
Cc1cc2c3c(c1)C(c1ccccc1)=N[C@@H](NC(=O)c1ccncc1)C(=O)N3CC2	3.87 µM (active)	
Oc1c(Cl)c(Cl)c(Cl)c(Cl)c1Cl		inactive
O=C(O)C(F)(F)C(F)(F)C(F)(F)C(F)(F)C(F)(F)C(F)(F)C(F)(F)C(F)(F)F		inactive
ClC(Cl)=C(c1ccc(Cl)cc1)c1ccc(Cl)cc1		inactive
N#Cc1ccc(N(CC(N)=O)CC(F)(F)F)cc1C(F)(F)F		inactive
CCCN(CCC)N=O		inactive
O=S(=O)(O)C(F)(F)C(F)(F)C(F)(F)C(F)(F)C(F)(F)C(F)(F)F		inactive
CCNc1nc(NC(C)C)nc(SC)n1	17.4 µM (active)	

Source: PubChem BioAssay (EPA / NIEHS)
